Laboratory results as given in PubChem BioAssay (EPA / NIEHS).
Activity calls are given as the source filed them. The calls were made as follows: active = hit-call score of the fitted dose curve at least 0.9, where 1 is the maximum; inactive = score below 0.9.

Columns and labels:
[1] = ATG_GLI_CIS: Attagene CIS-FACTORIAL HepG2 Assay for human Zinc Finger Protein GLI1 (AID 2282945); conditions: HepG2, Attagene cis-factorial reporter mRNA, GLI element; actives raise or lower the signal
Summary of the method: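 Transiently transfected HepG2 cells report endogenous transcription factor activity via cis-element-driven reporter units. After 24 h compound exposure, reporter mRNA was measured by RT-PCR with capillary electrophoresis; bidirectional fitting against DMSO baseline.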

[2] = molecular target: Bile acid receptor (Homo sapiens) (UniProt Q96RI1); test: ATG_IR1_CIS: Attagene CIS-FACTORIAL HepG2 Assay for human Nuclear Receptor Subfamily 1 Group H Member 4 (NR1H4), IR1 submotif (AID 2282946); conditions: IR1 reporter transcription, actives raise or lower the signal
Bile acid receptor (Homo sapiens), sequence (Q96RI1 whole entry, looked up): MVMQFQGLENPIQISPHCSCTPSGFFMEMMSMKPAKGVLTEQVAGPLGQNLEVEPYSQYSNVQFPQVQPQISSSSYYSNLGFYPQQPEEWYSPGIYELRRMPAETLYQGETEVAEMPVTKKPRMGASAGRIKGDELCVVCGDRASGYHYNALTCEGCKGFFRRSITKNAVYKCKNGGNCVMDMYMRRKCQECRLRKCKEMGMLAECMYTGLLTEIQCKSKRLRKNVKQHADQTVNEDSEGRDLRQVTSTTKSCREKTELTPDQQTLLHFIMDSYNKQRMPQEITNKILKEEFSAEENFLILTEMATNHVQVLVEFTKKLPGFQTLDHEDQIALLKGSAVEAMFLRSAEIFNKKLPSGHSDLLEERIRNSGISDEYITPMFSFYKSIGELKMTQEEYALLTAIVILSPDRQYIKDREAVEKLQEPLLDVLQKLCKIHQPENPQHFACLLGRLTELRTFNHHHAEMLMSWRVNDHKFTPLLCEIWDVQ
Summary of the method: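 Fluorescence of capillary-separated, HpaI-digested RT-PCR reporter products gave IR1-element mRNA induction in HepG2 cells 24 h after dosing. Endogenous transcription factors drove the cis-regulated reporters; activity was fitted bidirectionally against DMSO.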

[3] = ATG_GRE_CIS: Attagene CIS-FACTORIAL HepG2 Assay for human Glucocorticoid Response Elements (GRE) (AID 2282947); conditions: HepG2 GRE cis-reporter, Attagene multiplex mRNA; actives raise or lower the signal
Summary of the method: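 Fluorescence intensity of reporter-specific cDNA fragments, separated by capillary electrophoresis, provides the signal. Constructs carry cis-regulating promoters in transiently transfected HepG2 liver cells; 24 h incubation; fitting is bidirectional against DMSO.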

[4] = ATG_M_32_CIS: Attagene CIS-FACTORIAL HepG2 Assay for M32 Transcription Factor (Internal Marker) (AID 2282949); conditions: HepG2 Attagene cis-factorial M32 reporter, mRNA; actives raise or lower the signal;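 also: background control marker of the multiplexed CIS panel rather than a real target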
Summary of the method: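 HepG2 transfectants (cis-regulated reporter transcription units) dosed 24 h. Reporter mRNA by RT-PCR plus CE, analysed as gain or loss relative to DMSO.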

[5] = ATG_M_06_CIS: Attagene CIS-FACTORIAL HepG2 Assay for M06 Transcription Factor (Internal Marker) (AID 2282950); conditions: HepG2 Attagene CIS-FACTORIAL M06 internal marker reporter; actives raise or lower the signal
Summary of the method: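 Steps: transfect HepG2 with multiplexed cis-element reporter constructs; dose chemical 24 h; extract RNA with DNase treatment; reverse-transcribe, PCR-amplify, 6-FAM label, HpaI digest; separate fragments by capillary electrophoresis. Activity fitted both directions versus DMSO.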

[6] = molecular target: Hypoxia-inducible factor 1-alpha (Homo sapiens) (UniProt Q16665); test: ATG_HIF1a_CIS: Attagene CIS-FACTORIAL HepG2 Assay for human Hypoxia Inducible Factor 1 (HIF1A) (AID 2282951); conditions: HepG2 Attagene cis-factorial HIF1a reporter transcription; actives raise or lower the signal
Hypoxia-inducible factor 1-alpha (Homo sapiens), sequence (Q16665 whole entry, looked up): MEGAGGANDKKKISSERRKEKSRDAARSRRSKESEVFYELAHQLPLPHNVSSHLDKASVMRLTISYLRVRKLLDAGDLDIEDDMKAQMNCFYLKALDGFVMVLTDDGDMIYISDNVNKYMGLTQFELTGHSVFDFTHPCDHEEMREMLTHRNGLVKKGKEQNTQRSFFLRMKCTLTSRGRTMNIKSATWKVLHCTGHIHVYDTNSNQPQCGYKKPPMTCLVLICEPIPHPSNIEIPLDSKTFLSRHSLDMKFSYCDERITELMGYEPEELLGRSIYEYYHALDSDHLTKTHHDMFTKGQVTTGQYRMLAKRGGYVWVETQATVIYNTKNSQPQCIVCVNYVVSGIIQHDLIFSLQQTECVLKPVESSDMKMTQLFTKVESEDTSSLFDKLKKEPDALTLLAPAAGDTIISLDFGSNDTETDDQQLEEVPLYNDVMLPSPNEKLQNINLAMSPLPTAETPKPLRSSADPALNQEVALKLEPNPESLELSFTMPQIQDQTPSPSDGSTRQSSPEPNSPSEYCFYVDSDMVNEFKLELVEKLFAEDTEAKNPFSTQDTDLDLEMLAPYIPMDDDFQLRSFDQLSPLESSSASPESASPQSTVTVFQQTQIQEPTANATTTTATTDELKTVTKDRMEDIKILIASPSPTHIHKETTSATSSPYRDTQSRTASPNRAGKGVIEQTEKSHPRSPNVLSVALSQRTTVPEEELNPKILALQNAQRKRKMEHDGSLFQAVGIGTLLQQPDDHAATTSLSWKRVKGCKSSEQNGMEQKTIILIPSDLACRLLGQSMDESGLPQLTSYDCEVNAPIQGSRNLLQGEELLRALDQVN
Summary of the method: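 HepG2 cells transiently transfected with multiple cis-regulated reporter transcription units measure endogenous transcription factor activity. After 24 h exposure, reporter mRNA is quantified by RT-PCR with 6-FAM labelling, HpaI digestion and capillary electrophoresis. Bidirectional fitting against DMSO.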

[7] = molecular target: Hepatocyte nuclear factor 6 (Homo sapiens) (UniProt Q9UBC0); test: ATG_HNF6_CIS: Attagene CIS-FACTORIAL HepG2 Assay for human Hepatocyte Nuclear Factor 6 (HNF6) (AID 2282952); conditions: HepG2 Attagene cis-factorial HNF6 reporter transcription; actives raise or lower the signal
Hepatocyte nuclear factor 6 (Homo sapiens), sequence (Q9UBC0 whole entry, looked up, the tested form may be a part): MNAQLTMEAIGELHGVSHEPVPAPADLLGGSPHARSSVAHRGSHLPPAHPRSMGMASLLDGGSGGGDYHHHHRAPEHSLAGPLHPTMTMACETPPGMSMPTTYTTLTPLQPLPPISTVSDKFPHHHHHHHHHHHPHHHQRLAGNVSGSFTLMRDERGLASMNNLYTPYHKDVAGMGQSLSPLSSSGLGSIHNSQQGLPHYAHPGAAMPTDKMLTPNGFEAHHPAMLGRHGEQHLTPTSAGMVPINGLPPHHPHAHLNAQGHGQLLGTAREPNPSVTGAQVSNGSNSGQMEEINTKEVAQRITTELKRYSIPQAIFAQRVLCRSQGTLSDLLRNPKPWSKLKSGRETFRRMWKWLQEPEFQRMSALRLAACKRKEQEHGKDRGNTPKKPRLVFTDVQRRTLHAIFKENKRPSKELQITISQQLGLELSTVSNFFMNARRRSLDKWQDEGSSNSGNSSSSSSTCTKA
Summary of the method: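 Readout: fluorescent reporter-transcript fragments resolved by capillary electrophoresis after RT-PCR, reflecting endogenous factor activity in transfected HepG2. Exposure 24 h. Gain or loss of signal fitted bidirectionally against DMSO.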

[8] = molecular target: Heat shock factor protein 1 (Homo sapiens) (UniProt Q00613); test: ATG_HSE_CIS: Attagene CIS-FACTORIAL HepG2 Assay for human Heat Shock Transcription Factor 1 (HSE) (AID 2282953); conditions: HepG2 HSE cis-reporter, Attagene RNA transcription; actives raise or lower the signal
Heat shock factor protein 1 (Homo sapiens), sequence (Q00613 whole entry, looked up, the tested form may be a part): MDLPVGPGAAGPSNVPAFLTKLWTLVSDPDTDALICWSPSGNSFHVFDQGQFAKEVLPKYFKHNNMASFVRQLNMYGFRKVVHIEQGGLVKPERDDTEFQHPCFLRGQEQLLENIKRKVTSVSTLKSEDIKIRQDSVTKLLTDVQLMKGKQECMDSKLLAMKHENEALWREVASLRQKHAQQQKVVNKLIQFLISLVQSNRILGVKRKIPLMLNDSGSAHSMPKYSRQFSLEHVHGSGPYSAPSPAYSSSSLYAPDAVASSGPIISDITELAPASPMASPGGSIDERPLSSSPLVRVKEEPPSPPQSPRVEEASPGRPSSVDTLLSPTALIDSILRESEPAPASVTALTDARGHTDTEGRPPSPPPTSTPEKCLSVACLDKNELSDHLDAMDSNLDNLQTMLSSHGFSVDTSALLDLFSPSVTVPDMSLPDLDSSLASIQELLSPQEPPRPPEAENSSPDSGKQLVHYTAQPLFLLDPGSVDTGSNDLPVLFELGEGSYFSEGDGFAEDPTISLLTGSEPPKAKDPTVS
Summary of the method: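 Cells were transfected with cis-element-driven reporter constructs, dosed for 24 h, then total RNA was reverse-transcribed and reporter cDNA amplified, FAM-labelled and digested with HpaI. Fragments were resolved by capillary electrophoresis; gain or loss was fitted against DMSO.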

[9] = ATG_MRE_CIS: Attagene CIS-FACTORIAL HepG2 Assay for human Metal Responsive Element (MRE) (AID 2282954); conditions: HepG2 MRE cis-reporter transcription, Attagene multiplex; actives raise or lower the signal
Summary of the method: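 Measured here is mRNA induction from an MRE cis-element reporter in HepG2 after 24 h, quantified by fluorescence of labelled RT-PCR products on capillary electrophoresis; gain- and loss-of-signal fits use DMSO as baseline.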

[10] = ATG_ISRE_CIS: Attagene CIS-FACTORIAL HepG2 Assay for human Interferon Regulatory Factor 1 (IRF1) binding to an Interferon-Stimulated Response Element (ISRE) (AID 2282948); conditions: HepG2 ISRE cis-reporter (Attagene), mRNA transcription readout; actives raise or lower the signal
Summary of the method: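 Uses HepG2 liver cells transfected with cis-regulated reporters and measures mRNA 24 h post-dosing through RT-PCR, primer-extension labelling and capillary electrophoresis, with DMSO as negative control.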

Measured: AC50

COCc1cnc(C2=NC(C)(C(C)C)C(=O)N2)c(C(=O)O)c1 (configuration not stated)
not listed: [10]
inactive: all other assays above

COc1ccc(-c2ccccc2)cc1NNC(=O)OC(C)C
active: [3] 13.2 µM | [6] 22.8 µM | [8] 50 µM | [9] 22.7 µM
inactive: all other assays above

CCCC(=NOCC)C1=C(O)CC(CC(C)SCC)CC1=O (configuration not stated)
not listed: [2] | [10]
inactive: all other assays above

CCOC(=O)C(C)OC(=O)c1cc(Oc2ccc(C(F)(F)F)cc2Cl)ccc1[N+](=O)[O-] (configuration not stated)
not listed: [2]
inactive: all other assays above

CC(C)NC(=O)N1CC(=O)N(c2cc(Cl)cc(Cl)c2)C1=O
inactive: [1] | [4] | [5] | [6] | [7] | [9]

COP(=S)(OC)SCn1nnc2ccccc2c1=O
active: [9] 17.3 µM
not listed: [2] | [3] | [10]
inactive: all other assays above

CC(C)Oc1cccc(NC(=O)c2ccccc2C(F)(F)F)c1
active: [9] 28.7 µM
not listed: [2] | [10]
inactive: all other assays above

N#Cc1c(Cl)cccc1Cl
not listed: [2] | [10]
inactive: all other assays above

Nc1cnn(-c2ccccc2)c(=O)c1Cl
not listed: [2] | [10]
inactive: all other assays above

CC(C)N1C(=O)N(c2ccccc2)CSC1=NC(C)(C)C
not listed: [2] | [10]
inactive: all other assays above

COP(=O)(OC)O/C(C)=C/C(=O)N(C)C
not listed: [2] | [3]
inactive: all other assays above

CC(C)(C)C(=O)C(Oc1ccc(Cl)cc1)n1cncn1 (configuration not stated)
not listed: [2] | [10]
inactive: all other assays above

CCSC(=O)N1CCCCCC1
not listed: [2] | [3] | [10]
inactive: all other assays above

C=CCOC(=O)C(C)(C)OC(=O)c1cc(-n2c(=O)cc(C(F)(F)F)n(C)c2=O)ccc1Cl
not listed: [2] | [10]
inactive: all other assays above

O=c1n(Cl)c(=O)n(Cl)c(=O)n1Cl
not listed: [2] | [10]
inactive: all other assays above

Nc1c(Cl)c(Cl)nc(C(=O)O)c1Cl
not listed: [2]
inactive: all other assays above

N#Cc1c[nH]cc1-c1cccc2c1OC(F)(F)O2
active: [9] 8.67 µM
not listed: [2] | [10]
inactive: all other assays above

CC1(C)C(C=C(Cl)Cl)C1C(=O)OC(C#N)c1cccc(Oc2ccccc2)c1 (configuration not stated)
active: [9] 14.9 µM
not listed: [2] | [10]
inactive: all other assays above

COC(=O)N(C(=O)N1CO[C@@]2(C(=O)OC)Cc3cc(Cl)ccc3C2=N1)c1ccc(OC(F)(F)F)cc1
active: [9] 2.11 µM
not listed: [2] | [10]
inactive: all other assays above

CC(C)N1C(=O)c2ccccc2NS1(=O)=O
not listed: [2] | [10]
inactive: all other assays above

CCOc1nc(C(Cl)(Cl)Cl)ns1
not listed: [2] | [3] | [10]
inactive: all other assays above

COc1cc(Cl)c(OC)cc1Cl
not listed: [2]
inactive: all other assays above

CC1(C)CCC(=Cc2ccc(Cl)cc2)C1(O)Cn1cncn1 (configuration not stated)
not listed: [2] | [10]
inactive: all other assays above

COC(=O)c1c(C(F)F)nc(C(F)(F)F)c(C2=NCCS2)c1CC(C)C
active: [9] 18.5 µM
not listed: [2] | [3] | [10]
inactive: all other assays above

COC(=O)NS(=O)(=O)c1ccc(N)cc1
not listed: [2] | [8] | [10]
inactive: all other assays above

CN/C(=N\[N+](=O)[O-])NCc1cnc(Cl)s1
not listed: [2] | [3]
inactive: all other assays above

Nc1c(Cl)c(F)nc(OCC(=O)O)c1Cl
not listed: [2] | [10]
inactive: all other assays above

CC1(C)CON(Cc2ccccc2Cl)C1=O
not listed: [2] | [3]
inactive: all other assays above

CNC(=O)N(C)c1nnc(C(C)(C)C)s1
inactive: [1] | [4] | [5] | [7] | [8] | [9]

CCOP(=S)(OCC)Oc1nc(Cl)n(C(C)C)n1
not listed: [2] | [10]
inactive: all other assays above

Cc1cc(C)nc(Nc2ccccc2)n1
not listed: [2] | [8]
inactive: all other assays above

CSC(=O)c1c(C(F)F)nc(C(F)(F)F)c(C(=O)SC)c1CC(C)C
not listed: [2] | [10]
inactive: all other assays above

C=C(C)CN(CC)c1c([N+](=O)[O-])cc(C(F)(F)F)cc1[N+](=O)[O-]
not listed: [2] | [10]
inactive: all other assays above

CC(C)Nc1nc(Cl)nc(NC(C)C)n1
not listed: [2] | [3] | [10]
inactive: all other assays above

CCOP(=O)(OCC)Oc1nc(Cl)c(Cl)cc1Cl
not listed: [2]
inactive: all other assays above

O=C1C2CC=CCC2C(=O)N1SC(Cl)(Cl)Cl (configuration not stated)
not listed: [2] | [3]
inactive: all other assays above

Clc1nc(Cl)nc(Nc2ccccc2Cl)n1
not listed: [2] | [10]
inactive: all other assays above

O=C(Nc1ccccc1-c1ccc(Cl)cc1)c1cccnc1Cl
not listed: [2]
inactive: all other assays above
